Test [1] is described as follows: optical density shifts of acrAB sulA E. coli – strain DRC41, OD650, 48 h, E. coli filamentation inducer project, primary screen (AID 1152).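 Note: E. coli MC1000 strain DRC41 lacking acrAB efflux pump and sulA.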 The settings on record: higher = more signal, called active from +8 up or from −8 down.
The nature of test [2]: probe aLefty1 binding on compound microarray – biochemical, small-molecule microarray, 635/667 nm fluorescence, primary screen (AID 1153).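 Note: score merges spot fluorescence with signal-to-noise ratio from the scanned slide images.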 The settings on record: higher = more signal.
Test [3] can be described thus: plasmodial surface anion channel blockers, osmotic lysis – cell-based, P. falciparum Indochina, OD700, 1 h, primary screen (AID 1154). The settings on record: P. falciparum Indochina infected RBC osmotic lysis, higher = more signal, called active from +8 up or from −8 down.
Test [4] is described as follows: plasmodial surface anion channel blockers, osmotic lysis – cell-based, P. falciparum Indochina, OD700, 2 h, primary screen (AID 1155).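 Note: lysis reports solute entry through the parasite surface anion channel PSAC.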 The settings on record: P. falciparum Indochina infected erythrocytes, higher = more signal, called active from +8 up or from −8 down.
A short description of test [5]: changes in parasitized red cell lysis, either direction – P. falciparum Indochina, OD700, 3 h, PSAC antagonist project, primary screen (AID 1156). The settings on record: P. falciparum-infected erythrocytes, osmotic lysis, higher = more signal, called active from +8 up or from −8 down.
Test [6] is described as follows: plasmodial surface anion channel blockers, osmotic lysis – cell-based, P. falciparum Indochina, OD700, 18 h, primary screen (AID 1157). The settings on record: P. falciparum Indochina infected erythrocytes, osmotic lysis OD700, 18 h; higher = more signal, called active from +8 up or from −8 down.
A short description of test [7]: S6 kinase pathway phospho-S6 level changes – cell-based, A549, cytoblot, luminescence, serum-stimulated, primary screen (AID 1158).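 Note: serum-stimulated A549 lung adenocarcinoma cells; signal is phosphorylated S6 detected by cytoblot immunostaining with HRP secondary.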 The settings on record: 5 h, higher = more signal.
The target of test [8] is NADPH oxidase 2 (Homo sapiens) (UniProt P04839). The test can be described thus: compounds shifting NOX2 Amplex Red fluorescence – cell-based, HEK293-NOX2, PMA-stimulated, NOX inhibitor project, primary screen (AID 1159). Note: test concentration not given here. The settings on record: 45 min, higher = more signal, called active from +8 up or from −8 down.
Chain of NADPH oxidase 2 (Homo sapiens) (P04839 whole entry, looked up): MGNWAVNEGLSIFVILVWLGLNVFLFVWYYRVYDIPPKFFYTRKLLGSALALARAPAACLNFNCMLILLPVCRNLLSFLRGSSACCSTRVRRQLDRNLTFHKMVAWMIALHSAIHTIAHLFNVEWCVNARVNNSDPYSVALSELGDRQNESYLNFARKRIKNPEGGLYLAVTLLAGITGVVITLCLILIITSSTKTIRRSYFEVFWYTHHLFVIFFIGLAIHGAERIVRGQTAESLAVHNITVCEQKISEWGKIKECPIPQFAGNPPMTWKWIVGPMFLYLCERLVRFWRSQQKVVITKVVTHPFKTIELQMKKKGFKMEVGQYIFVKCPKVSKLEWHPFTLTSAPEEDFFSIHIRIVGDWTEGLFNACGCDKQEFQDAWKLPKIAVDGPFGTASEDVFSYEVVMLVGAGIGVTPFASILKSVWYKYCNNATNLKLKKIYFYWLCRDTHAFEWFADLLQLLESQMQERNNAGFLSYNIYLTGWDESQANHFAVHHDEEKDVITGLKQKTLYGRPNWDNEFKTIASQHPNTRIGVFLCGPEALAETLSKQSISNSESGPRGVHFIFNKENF
Test [9] concerns the target NADPH oxidase 4 (Homo sapiens) (UniProt Q9NPH5). The test can be described thus: compounds shifting NOX4 Amplex Red fluorescence – cell-based, HEK293-NOX4, tetracycline-induced, NOX inhibitor project, primary screen (AID 1160). The settings on record: HEK293-NOX4, Amplex Red H2O2 fluorescence, 45 min; higher = more signal, called active from +8 up or from −8 down.
Test [10] concerns the target NADPH oxidase 5 (Homo sapiens) (UniProt Q96PH1). The test can be described thus: compounds shifting NOX5 Amplex Red fluorescence – cell-based, HEK293-NOX5, NOX inhibitor project, primary screen (AID 1161). The settings on record: HEK293-NOX5, ionomycin, 45 min, higher = more signal.
Test [11] in a line: compound effects on lung adenocarcinoma cell viability – A549, calcein-AM fluorescence, 48 h, basal, profiling panel (AID 1162). Note: test concentration not given here. The settings on record: higher = more signal.
A short description of test [12]: compound effects on differentiated 3T3-L1 adipocyte viability – cell-based, 3T3-L1 adipocytes, calcein-AM fluorescence, 48 h, basal, profiling panel (AID 1163). Note: test concentration not given here. The settings on record: 3T3-L1 adipocytes viability, higher = more signal.
Test [13] in a line: compound effects on hepatocellular carcinoma cell viability – HepG2, calcein-AM fluorescence, 48 h, basal, profiling panel (AID 1164). Note: test concentration not given here. The settings on record: higher = more signal.
Test [14] can be described thus: compound effects on multiple myeloma cell viability – MM1S, calcein-AM fluorescence, 48 h, basal, profiling panel (AID 1165).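 Note: viability of MM1S multiple myeloma cells under basal unstimulated conditions; test concentration not given here.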 The settings on record: higher = more signal.
Test [15] in a line: calcein-AM signal in unstimulated myeloma cells – cell-based, calcein-AM fluorescence, 48 h, PK04 Diversity Set, profiling panel (AID 1166).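 Note: cells grown under basal conditions without added stimulus; test concentration not given here.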 The settings on record: RPMI8226 myeloma viability, higher = more signal.
A short description of test [16]: JC-1 mitochondrial signal, unstimulated HepG2 cells – cell-based, JC-1 fluorescence, 24 h, 100 nL compound, profiling panel (AID 1167). Note: test concentration not given here. The settings on record: HepG2 mitochondrial potential, higher = more signal.
The nature of test [17]: JC-1 mitochondrial signal, unstimulated adipocytes – cell-based, JC-1 fluorescence, 3T3-L1 adipocytes, 24 h, 100 nL compound, profiling panel (AID 1168). Note: test concentration not given here. The settings on record: JC-1 mitochondrial fluorescence, higher = more signal, called active from +8 up or from −8 down.
Test [18] can be described thus: JC-1 mitochondrial signal, unstimulated myeloma cells – cell-based, JC-1 fluorescence, RPMI8226, 24 h, 100 nL compound, profiling panel (AID 1169). Note: test concentration not given here. The settings on record: JC-1 mitochondrial potential fluorescence, higher = more signal.
Test [19] in a line: JC-1 mitochondrial signal, unstimulated MM1S myeloma – cell-based, JC-1 fluorescence, 24 h, 100 nL compound, profiling panel (AID 1170). Note: test concentration not given here. The settings on record: MM1S mitochondrial potential, higher = more signal.
Test [20] in a line: resazurin metabolic signal in A549 cells – cell-based, resazurin fluorescence, 24 h, PK04 Diversity Set, profiling panel (AID 1171). Note: test concentration not given here. The settings on record: A549 viability, higher = more signal, called active from +8 up or from −8 down. (Resazurin is reduced to fluorescent resorufin, in cell work by metabolically active cells.)

Activity calls are given as the source filed them.

Chain of NADPH oxidase 5 (Homo sapiens) (Q96PH1 whole entry, looked up): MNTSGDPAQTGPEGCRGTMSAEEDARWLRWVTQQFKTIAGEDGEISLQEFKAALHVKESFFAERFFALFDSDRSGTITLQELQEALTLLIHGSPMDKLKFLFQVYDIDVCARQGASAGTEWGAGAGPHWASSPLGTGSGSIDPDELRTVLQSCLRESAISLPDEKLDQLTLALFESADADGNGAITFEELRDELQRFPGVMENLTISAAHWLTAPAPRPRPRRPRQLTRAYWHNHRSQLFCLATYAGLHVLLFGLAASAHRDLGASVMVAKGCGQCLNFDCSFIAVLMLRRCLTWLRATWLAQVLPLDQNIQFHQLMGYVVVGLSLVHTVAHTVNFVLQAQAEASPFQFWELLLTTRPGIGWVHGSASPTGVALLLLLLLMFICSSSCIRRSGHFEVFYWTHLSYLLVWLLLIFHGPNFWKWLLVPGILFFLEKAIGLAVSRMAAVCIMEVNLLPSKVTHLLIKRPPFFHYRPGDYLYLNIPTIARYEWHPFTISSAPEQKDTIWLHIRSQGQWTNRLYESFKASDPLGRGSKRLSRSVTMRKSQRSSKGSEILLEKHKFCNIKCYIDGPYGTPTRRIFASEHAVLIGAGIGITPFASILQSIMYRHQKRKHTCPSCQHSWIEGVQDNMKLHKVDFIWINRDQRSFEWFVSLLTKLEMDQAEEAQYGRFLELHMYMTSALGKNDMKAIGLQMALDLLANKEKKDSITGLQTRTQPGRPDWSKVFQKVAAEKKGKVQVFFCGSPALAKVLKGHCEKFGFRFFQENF
Chain of NADPH oxidase 4 (Homo sapiens) (Q9NPH5 whole entry, looked up): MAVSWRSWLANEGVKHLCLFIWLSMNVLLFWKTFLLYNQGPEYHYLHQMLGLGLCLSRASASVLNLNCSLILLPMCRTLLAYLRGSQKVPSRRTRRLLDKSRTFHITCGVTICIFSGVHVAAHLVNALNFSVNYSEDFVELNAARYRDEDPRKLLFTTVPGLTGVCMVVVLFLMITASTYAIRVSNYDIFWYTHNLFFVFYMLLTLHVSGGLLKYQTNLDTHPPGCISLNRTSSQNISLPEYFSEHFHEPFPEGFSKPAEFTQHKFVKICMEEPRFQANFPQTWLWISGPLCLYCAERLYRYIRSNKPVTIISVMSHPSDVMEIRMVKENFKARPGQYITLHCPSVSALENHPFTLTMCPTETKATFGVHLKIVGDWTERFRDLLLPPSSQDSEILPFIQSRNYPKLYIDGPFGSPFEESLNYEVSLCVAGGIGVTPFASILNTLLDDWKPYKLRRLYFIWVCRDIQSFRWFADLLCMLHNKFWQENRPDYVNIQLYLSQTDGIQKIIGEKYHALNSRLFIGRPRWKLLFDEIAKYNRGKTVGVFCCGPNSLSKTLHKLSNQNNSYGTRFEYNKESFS

`CCCCN1CC=CC23O[C@@H]4/C=C\CCC(C)OC(=O)C4[C@H]2C(=O)N(CCCCCCO)[C@@H]3C1=O` (stereo not given in full): the z-score in test [1] is 0.622 (inactive); in test [3], 0.548 (inactive); in test [4], 0.31 (inactive); in test [5] it was 0.573 (inactive); in test [6], 0.454 (inactive); in test [7] it was 1.81. Also, the z-score was 1.2 (inactive) in [8]; 0.112 (inactive) in test [9]; 2.3 in test [10]; -0.0164 in [11]; 0.736 in [12]; 1.11 in test [13]. Besides, the z-score in test [14] is 1.79; in test [15], -0.273; in test [16], 0.375; in [17], 0.145 (inactive); in test [18] it was 0.336; in test [19], -0.563. Moreover, the z-score in [20] was 0.254 (inactive). Besides, the composite z-score in test [2] was -0.145.
Take `COc1ccc([Si](C)(C)[C@H]2[C@H](CCn3cc([C@H](O)c4ccccc4)nn3)O[C@@]3(C(=O)N(Cc4ccc(N5CCOC5=O)cc4)c4ccccc43)[C@@H]2C)cc1`: the z-score in test [1] was -0.0796 (inactive); in test [3], 31.9 (active); in test [4], 31.7 (active); in test [5] it was 1.99 (inactive); in [6], 3.2 (inactive); in test [7], -0.532. The z-score was 0.308 (inactive) in [8]; 2.85 (inactive) in test [9]; 2.08 in [10]; 1.33 in test [11]; 0.805 in test [12]; 1.15 in test [13]. Besides, the z-score is -1.45 in test [14]; 0.142 in test [15]; 0.858 in test [16]; 0.174 (inactive) in [17]; 0.157 in test [18]; 0.113 in test [19]. Moreover, the z-score in test [20] was -0.265 (inactive). The composite z-score in test [2] was -0.147.
Regarding `CN(C)CCCNC(=O)[C@@H]1c2ccccc2C(=O)N(Cc2ccc(OC(F)(F)F)cc2)[C@H]1c1ccc(CO)cc1`, the z-score is 0.532 (inactive) in test [1]; 2.04 (inactive) in test [3]; 0.81 (inactive) in test [4]; 3 (inactive) in test [5]; 0.891 (inactive) in [6]; 0.0342 in [7]. Besides, the z-score is 0.799 (inactive) in test [8]; 0.237 (inactive) in test [9]; 1.44 in test [10]; 1.71 in test [11]; 1.91 in test [12]; -0.0979 in test [13]. Also, the z-score in test [14] is 0.584; in test [15], -2.39; in [16] it was 3.72; in test [17] it was -0.463 (inactive); in [18], -0.114; in test [19] it was -1.13. Moreover, in test [20], the z-score is 0.989 (inactive). The same compound displayed a composite z-score in test [2] of 0.197.
For `O=C1O[C@@H](c2ccccc2)[C@@H](c2ccccc2)N2[C@@H](c3ccc(O)cc3)[C@]3(C(=O)Nc4ccc(C#CCCO)cc43)[C@@H](C(=O)NC[C@H](O)c3ccccc3)[C@H]12`, the z-score is 0.646 (inactive) in test [1]; 2.75 (inactive) in [3]; 0.31 (inactive) in test [4]; 0.283 (inactive) in test [5]; 0.0695 (inactive) in test [6]; -0.318 in test [7]. The z-score in test [8] was -0.247 (inactive); in test [9], -0.718 (inactive); in test [10], -0.159; in test [11], 0.479; in test [12] it was 0.269; in test [13], 0.333. For the same compound, the z-score in test [14] is -0.121; in test [15] it was 0.671; in test [16] it was -1.93; in [17], -1.16 (inactive); in test [18] it was 0.198; in [19], -0.667. Moreover, the z-score in test [20] is 0.588 (inactive). The same compound showed a composite z-score in test [2] of 0.279.
